The values that follow come from PubChem BioAssay AID540259 (Broad Institute, 2011).

Results with a measured potency or affinity are listed apart. Activity calls are given as the source filed them.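 Rule for the calls: active = cell killing, meaning signal decrease, with fitted half-maximal dose at or below ten times the top valid tested dose; inconclusive = poor fit, or flat curve with 30 to 70% signal loss; inactive = the rest.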

The nature of this experiment: HeLa cell cytotoxicity, dose response, cytotoxicity control for MITF activator project, CellTiter-Glo luminescence, cherry-pick samples (AID 540259).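 Note: 0% = DMSO neutral control and -100% = mitoxantrone positive control.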 As to conditions: HeLa viability, CellTiter-Glo ATP luminescence, 24 h; series mostly up to 35 µM; activity change, negative = cytotoxicity: at the top concentration. In general terms: In ATP-based viability assays light output follows the ATP content of the culture.
With `Cc1ccc2cc(/C=N/Nc3ccc(C(=O)O)cc3)c(Cl)nc2c1`, the “activity change, negative = cytotoxicity” value is 1.67% (inactive). The same measure for `C=CCNc1nc(-c2ccc(Cl)cc2)cs1`: -14.9% (inactive); for `COc1cc(/C=C/c2nc3ccccc3c(=O)[nH]2)ccc1OC(F)F`: 0.185% (inactive). `C/C(=C\C(=O)c1cccnc1)Nc1ccc(C)c(C)c1`: the “activity change, negative = cytotoxicity” value is 4.55% (inactive). The result for `Fc1ccccc1Nc1nc2ccccc2o1` reads -19.8% (inactive). The result for `O=C(Nc1ccc(C(F)(F)F)cc1)c1ccccc1` reads 9.08% (inactive); that for `Cc1cccc(OCc2nc(-c3nonc3N)no2)c1C`, -14.2% (inactive); that for `O=C(O)c1ccc(N/N=C/c2cccc(C(F)(F)F)c2)cc1`, -0.976% (inactive). The same measure for `O=C(Nc1ccc2oc(-c3ccccc3)nc2c1)c1cccnc1`: 5.53% (inactive); for `c1ccc2c(Nc3nnc(-c4ccncc4)s3)cccc2c1`: 0.946% (inactive). As for `CCN(CC)C(=O)c1cc(-c2ccc(Br)cc2)on1`, the “activity change, negative = cytotoxicity” value was 1.25% (inactive). The result for `c1ccc(COc2ccc(-c3csnn3)cc2)cc1` reads 2.43% (inactive). In the case of `O=C(Cc1cccs1)NCc1ccc(Cl)cc1Cl`, the “activity change, negative = cytotoxicity” value was 19.9% (inactive). The result for `CCS(=O)(=O)Nc1ccc(C(=O)NCCSc2ccccc2)cc1` reads -0.036% (inactive); that for `O=C1OC(c2ccccc2)=C/C1=C/N1CCCCC1`, 7.7% (inactive).

On to `COC(=O)c1cn(CC(=O)NCc2cccs2)c2ccccc12`, for which the “activity change, negative = cytotoxicity” value was 21.6% (inactive).

As to `CCN(CC)CC(=O)Nc1scc2c1c(=O)oc1ccccc12`, the “activity change, negative = cytotoxicity” value is 5.03% (inactive).

Regarding `CCC(=O)N1CCc2nc(-c3ccccc3)sc2C1`, the “activity change, negative = cytotoxicity” value was 0.697% (inactive). The same measure for `COC(=O)c1ccc(-c2ccc(Cl)cc2)nc1C`: -3.47% (inactive). The result for `COc1ccc(Br)c(C(=O)Nc2nc3ccccc3[nH]2)c1` reads -2.95% (inactive). The result for `COc1cc(/C=C/c2noc(-c3ccccc3O)n2)ccc1OC(C)=O` reads -3.83% (inactive); that for `CNC(=O)C(=O)Nc1nc(C23CC4CC(CC(C4)C2)C3)cs1`, 1.59% (inactive). On to `O=C(N/N=C/c1ccc(Cl)cc1Cl)c1cccc(F)c1`, for which the “activity change, negative = cytotoxicity” value was -4.05% (inactive).

As for `CCCn1nnc(NC(=O)c2ccc(-c3ccccc3)cc2)n1`, the “activity change, negative = cytotoxicity” value is 18.3% (inactive). Take `Cc1ccc(C(=O)Cn2nnc3ccccc32)cc1C`: the “activity change, negative = cytotoxicity” value was 2.49% (inactive). The result for `CCCCc1ccc(Nc2ncnc3nc[nH]c23)cc1` reads 12.9% (inactive); that for `COc1cccc2[nH]c(=O)c(-c3ccccc3)cc12`, 4.93% (inactive); that for `Clc1ccc(-c2cnnc(-c3ccccn3)n2)cc1`, 6.06% (inactive).

For `C/C(=N\O)c1ccc(N2C(=O)C3CC=C(Cl)CC3C2=O)cc1` (configuration not stated), the “activity change, negative = cytotoxicity” value was 12.3% [at 11 µM] (inactive). For the molecule `CC(C)(C)n1ncc2c(=O)n(CC(=O)c3ccccc3)cnc21`, the “activity change, negative = cytotoxicity” value is -10.5% (inactive). As for `CC(=O)c1cnc2nc(SCc3ccccc3)nn2c1C`, the “activity change, negative = cytotoxicity” value is 17.8% (inactive). The same measure for `CC1CCN(C(=O)Nc2ccc3nsnc3c2)CC1`: 7.47% (inactive); for `COc1ccc2sc(NCc3ccccc3)nc2c1`: 0.849% (inactive). On to `O=C(Nc1cccc(F)c1)NC1CCCCCCC1`, for which the “activity change, negative = cytotoxicity” value was -4.47% (inactive).

For `Cc1nc2ccccc2nc(=O)c1NNc1ccccc1`, the “activity change, negative = cytotoxicity” value is 2.78% (inactive). For `COC(=O)Cc1csc(Nc2ccccc2Cl)n1`, the “activity change, negative = cytotoxicity” value is 9.68% (inactive).

For the molecule `C=CCN=C1S/C(=C\c2ccc(N(C)C)cc2)C(=O)N1CC=C`, the “activity change, negative = cytotoxicity” value is -1.96% (inactive).
